# Compound activity as filed in PubChem BioAssay.
# Shown are actives, neighbours in structure and some others; about 6.8% of the full set was active somewhere.
# C diff HTS: C. difficile growth inhibitors, primary screen, HTS | Clostridium difficile clinical isolate growth, OD600, 24 h; stronger effect = lower value | growth activity, negative = inhibition, % at 16 µg/mL (by protocol) | actives 0.25% (n = 86,000);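 active means mean growth activity at or below -80% and every replicate also at or below -80%; inconclusive means mean at or below -80% but some replicate above -80%; inactive means mean growth activity above -80%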;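 further: 0% = DMSO wells and -100% = levofloxacin 16 µg/mL wells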
# Pf Dd2 growth: P. falciparum Dd2 growth inhibitors, primary screen, SYBR Green fluorescence, single dose replicates; 72 h; stronger effect = lower value; activity change, % at 10 µM; actives 2.3% (n = 94,000); in the data active means activity change below about -80%; inconclusive means no clear call, values can overlap the other calls
# T cruzi growth-1: T. cruzi intracellular proliferation inhibitors, primary screen, cell-based, beta-gal Tulahuen parasites, NIH3T3 host, luminescence; T. cruzi beta-gal in NIH3T3, GalScreen luminescence, 90 h; actives 5.9% (n = 77,000); AID 624255, 2012; inhibition, % at 8.34 µM;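 active means mean inhibition above about 93%, with at least 55% of replicates each passing it, limit read from the data, passing the limit was not always enough; inconclusive means only one of those two conditions holds; inactive means neither condition holds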
# T cruzi growth-2: T. cruzi intracellular proliferation inhibitors, confirmation, cell-based, NIH3T3 host, beta-gal parasite, luminescence, cherry-pick; shares compounds with T cruzi growth-1; T. cruzi beta-gal in NIH3T3, GalScreen luminescence, 90 h; inhibition, % at 8.35 µM; actives 72% (n = 5,600); AID 651739, 2012;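 active means mean replicate inhibition above about 95% and at least 55% of replicates individually reaching it, limit read from the data; inconclusive means only one of the two criteria is met; inactive means neither criterion is met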
# T cruzi growth-3: inhibitors of intracellular T. cruzi replication, confirmation, NIH3T3 host cells, beta-gal parasites, cherry-pick, set 2. shares compounds with T cruzi growth-1. T. cruzi beta-gal in NIH3T3, GalScreen luminescence, 90 h. inhibition, % at 2.09 µM. actives 21% (n = 5,600);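 active means mean inhibition above about 95%, with at least 55% of replicates also reaching it, limit read from the data; inconclusive means meets just one of the two conditions; inactive means meets neither condition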;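 further: plate controls were neutral control median for no effect and positive control median for full effect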
# 3T3 cytotox: cytotoxicity in mouse NIH/3T3 fibroblasts, confirmation, cytotoxicity control for T. cruzi proliferation inhibitor project, cell-based, cherry-pick, single point; shares compounds with T cruzi growth-1; NIH/3T3 viability, CellTiter-Glo ATP luminescence, 90 h; cytotoxicity (signal decrease), % at 8.35 µM; actives 14% (n = 5,600); AID 651742, 2012;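 active means mean signal decrease across replicates above about 35% based on untreated-well scatter, with enough replicates individually passing, limit read from the data; inconclusive means no rule stated though some were filed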;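 further: 0% = median of neutral control wells and 100% = median of positive control wells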
# NIH3T3 tox 2: NIH/3T3 fibroblast cytotoxicity, confirmation, cytotoxicity control, cell-based, cherry-pick, single point, set 2 | AID 651744, 2012 | NIH/3T3 viability, CellTiter-Glo ATP luminescence, 90 h | inhibition, % at 24.9 µM | actives 56% (n = 5,600) | shares compounds with T cruzi growth-1;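 active means mean loss of cell viability signal at or above a set limit, and enough replicates individually reaching it; inconclusive means meets only the mean limit or only the replicate share; inactive means meets neither condition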;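 further: 0% = median of neutral control wells and 100% = median of positive control wells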
# An asterisk follows results filed as active; u = inconclusive; x = not tested or not shown.
SMILES,C diff HTS,Pf Dd2 growth,T cruzi growth-1,T cruzi growth-2,T cruzi growth-3,3T3 cytotox,NIH3T3 tox 2
CC(C)NC(=O)Nc1ccc2c(c1)CC(=O)N([C@@H](C)CO)C[C@H](C)[C@@H](CN(C)S(=O)(=O)c1cn(C)cn1)O2,-2,22,-13,x,x,x,x
Cc1ccc(-c2ccc([C@H]3[C@@H](CO)N4CCCCN(C(=O)Nc5ccccc5)C[C@@H]34)cc2)cc1,-2,29,118*,106*,86,10,78*
C[C@@H]1CCCCO[C@@H](CN(C)Cc2ccc(C(F)(F)F)cc2)[C@@H](C)CN([C@H](C)CO)C(=O)c2cc(NC(=O)C3CCCCC3)ccc2O1,4,38,70,x,x,x,x
O=S(=O)(Cc1ccccc1)N1CCCCN2[C@H](CO)[C@H](c3ccc(-c4ccc(F)cc4)cc3)[C@@H]2C1,36,10,100*,99*,75,27,105*
COc1ccccc1NC(=O)N(C)C[C@@H]1OCc2ccccc2-c2c(n(C)c3ccccc23)C(=O)N([C@@H](C)CO)C[C@@H]1C,x,-54,28,x,x,x,x
CN(C)C(=O)c1cccc(-c2ccc3c(c2)[C@H]2[C@H](CCN2C(=O)c2ccncc2)[C@@H](CO)N3C)c1,1,-10,73,x,x,x,x
CN(C)CC(=O)N1[C@H](C#N)[C@H](c2ccc(C#CC3CCCC3)cc2)[C@H]1CO,-3,-30,99*,96*,66,-9,106*
C[C@@H]1CN([C@H](C)CO)S(=O)(=O)c2ccc(C#CC3(O)CCCC3)cc2O[C@H]1CN(C)C(=O)c1cccnc1,-2,1,36,x,x,x,x
C[C@@H]1CN([C@H](C)CO)C(=O)c2cc(-c3cncnc3)cnc2O[C@H]1CN(C)C(=O)Cc1ccccc1,0,2,x,x,x,x,x
C[C@@H]1CCCCO[C@@H](CN(C)S(=O)(=O)c2ccc(F)cc2)[C@H](C)CN([C@H](C)CO)C(=O)c2cc(NS(=O)(=O)c3cccs3)ccc2O1,2,-48,56,x,x,x,x
C[C@@H]1CN([C@@H](C)CO)S(=O)(=O)c2ccc(-c3ccccc3F)cc2O[C@@H]1CN(C)Cc1cncnc1,-10,5,64,x,x,x,x
O=C(C1CCOCC1)N1CC[C@@H]2[C@@H](CO)Nc3ccc(-c4ccc(F)cc4)cc3[C@@H]21,-7,32,105*,99*,60,-13,14
CO[C@H]1CN(C)C(=O)c2ccc(NC(=O)C3CC3)cc2OC[C@H](C)N(Cc2ccc(F)cc2)C[C@@H]1C,-17,11,x,x,x,x,x
CCC(=O)N1C[C@H](C)[C@H](OC)CN(C)C(=O)c2cc(NS(=O)(=O)CC)ccc2OC[C@@H]1C,x,-9,-11,x,x,x,x
C[C@H]1CN([C@@H](C)CO)C(=O)c2cc(NC(=O)C3CC3)ccc2O[C@@H]1CN(C)C(=O)Nc1ccc(C(F)(F)F)cc1,-4,18,-11,x,x,x,x
CCNC(=O)Nc1ccc2c(c1)C(=O)N(C)[C@@H]1CC[C@@H](CC(=O)NCc3cccc(F)c3)O[C@@H]1CO2,-1,-14,61,x,x,x,x
C[C@H](CO)N1C[C@H](C)[C@H](CN(C)Cc2ccc(C(F)(F)F)cc2)OCCCC[C@H](C)Oc2ccc(NS(=O)(=O)c3cccs3)cc2C1=O,54,-38,x,x,x,x,x
CCCC#Cc1ccc2c(c1)O[C@H](CN(C)C(=O)c1ccccc1F)[C@@H](C)CN([C@H](C)CO)S2(=O)=O,18,-78,111*,110*,84,-19,8
COCC(=O)N1[C@H](CO)[C@H](c2ccccc2)C12CN(C(=O)NC1CCCC1)C2,0,35,x,x,x,x,x
COc1ccc(S(=O)(=O)N(C)C[C@@H]2Oc3cc(C4=CCCC4)ccc3S(=O)(=O)N([C@H](C)CO)C[C@@H]2C)cc1,9,-38,120*,101*,78,34,49*
COc1cccc(-c2ccc([C@@H]3[C@H]4CN(C(=O)NC(C)C)CC(=O)N4[C@H]3CO)cc2)c1,-2,1,x,x,x,x,x
COc1ccc(NC(=O)N(C)C[C@@H]2OCCCC[C@@H](C)Oc3ccc(NC(=O)CCC(F)(F)F)cc3C(=O)N([C@H](C)CO)C[C@@H]2C)cc1,-1,2,32,x,x,x,x
O=C(C1CCCCC1)N1C[C@@H]2[C@H](c3ccccc31)[C@H](CO)N2Cc1ccccc1Cl,8,-28,105*,99*,15,21,-11
CC(=O)N1CCCCN2[C@@H](CO)[C@@H](c3ccc(-c4ccccc4)cc3)[C@@H]2C1,-14,-6,85,x,x,x,x
C[C@@H]1CN([C@@H](C)CO)C(=O)c2cc(C3=CCCCC3)cnc2O[C@H]1CN(C)C(=O)Cc1ccncc1,2,-19,x,x,x,x,x
SMILES,C diff HTS,Pf Dd2 growth,T cruzi growth-1,T cruzi growth-2,T cruzi growth-3,3T3 cytotox,NIH3T3 tox 2
C[C@@H]1CN([C@H](C)CO)S(=O)(=O)c2ccc(C#CC3CCCC3)cc2O[C@@H]1CN(C)C(=O)c1cccc(F)c1,x,-59,123*,95*,u,11,103*
CC(C)C#Cc1ccc2c(c1)O[C@H](CN(C)Cc1ccccc1)[C@H](C)CN([C@H](C)CO)S2(=O)=O,7,-54,105*,102*,78,8,103*
O=S(=O)(c1ccc(F)cc1)N1C[C@H]2[C@@H](c3ccccc31)[C@H](CO)N2Cc1ccccc1Cl,-8,-69,108*,102*,94,26,38*
C/C=C/c1ccc([C@H]2[C@@H](CO)N(CCC(F)(F)F)C23CN(C(=O)COC)C3)cc1,-12,-72,x,x,x,x,x
CC(C)NC(=O)N(C)C[C@@H]1Oc2ccc(NC(=O)Cn3cnnn3)cc2CC(=O)N([C@H](C)CO)C[C@@H]1C,-6,26,27,x,x,x,x
CCC(=O)N1[C@@H]2c3ccc(/C=C/c4ccccc4)c(=O)n3C[C@H]1[C@H](CO)[C@H]2C(=O)N(C)C,0,3,51,x,x,x,x
CCCC#Cc1ccc2c(c1)O[C@H](CN(C)Cc1ccc3c(c1)OCO3)[C@H](C)CN([C@@H](C)CO)S2(=O)=O,15,-79,128*,u,112*,29,104*
CN1c2ccc(Br)cc2[C@@H]2[C@@H](CCN2S(=O)(=O)c2cccc(F)c2)[C@@H]1CO,6,14,u,92,53,48*,41*
Cc1cc(C(=O)Nc2cccc3c2O[C@@H](CN(C)C(=O)Nc2cccc4ccccc24)[C@H](C)CN([C@H](C)CO)C3=O)n(C)n1,0,-3,-8,x,x,x,x
